Screening data deposited in PubChem by Broad Institute.
aSyn UTR act: Activators via SNCA 5'UTR binding, MLPCN; AID 1814; actives 7.1% (n = 300,000); alpha-synuclein 5'UTR reporter, activators screen; activity score, % (tested at 7.5 µM), hits read low; in the data active = activity score below about -60%
* hit, by the source's call. Only a sample is shown.

SMILES	aSyn UTR act
O=S(=O)(c1ccc(-c2nc3ccccc3s2)cc1)N1CCCC1	-118*
CCOC(=O)CSc1nc2cc(C)cc(C)c2cc1C#N	-195*
COc1cc(O)c(C(=O)/C=C/c2ccccc2)c(OC)c1	-163*
CCC(=O)N1N=C(c2ccc(NS(C)(=O)=O)cc2)CC1c1ccc(N(C)C)cc1 (centres undefined)	-102*
N#C/C(=N\Nc1ccc(Cl)cc1)C(=N)N1CCCCC1	-101*
O=C1/C(=C/c2ccccn2)SC(=S)N1CCc1ccccc1	-159*
CC(C)(C)C1C/C(=C/c2ccccn2)C(=O)/C(=C/c2ccccn2)C1 (centres undefined)	103
C/C(=C\C(=O)c1ccc(C)cc1)Nc1cccc(O)c1	-284*
Brc1c(-c2ccccc2)nc2n1Cc1ccccc1-2	-146*
Cc1nc(-c2ccccc2)sc1C(=O)NN	-102*
O=C(Nc1ccc(F)c(F)c1)c1ccc2c(c1)OCO2	-156*
C/C(N)=C(/C#N)C(=O)COC(=O)c1cc(C)n(-c2ccc(F)cc2)c1C	-109*
Cc1nc2sc(-c3ccccc3)cc2c(=O)n1-n1cccc1	-189*
CC[C@H]1OC(=O)C[C@@H](O)[C@H](C)[C@@H](O[C@@H]2O[C@H](C)C[C@H](N(C)C)[C@H]2O)[C@@H](CC=O)C[C@@H](C)C(=O)C=C[C@]2(C)O[C@H]2[C@@H]1C	-147*
COc1cccc(C(=O)NCCS(=O)(=O)NCCc2ccccc2)c1	-75*
O=C(N/N=C/c1ccc([N+](=O)[O-])s1)c1cccc(Br)c1	67
CC(C)(C)C(=O)Nc1nc2cc3c(cc2s1)OCO3	-144*
Cc1ccc(C(=O)N/N=C\c2ccccc2[N+](=O)[O-])cn1	-111*
COc1ccccc1NC1=C(Cl)C(=O)N(C2CCCCC2)C1=O	-91*
Nc1c(C(=O)NCCc2ccccc2)nnn1Cc1ccccc1	-75*
COc1ccc(C(=O)NC(=O)Nc2cc(C)ccn2)cc1	72
CC(C)(C)NC(=O)CSc1ncnc2c1cnn2-c1ccccc1	-73*
Cc1cc(NC(=O)c2cncc(Br)c2)ccc1NC(=O)c1cc2ccccc2o1	78
CCOC(=O)c1sc(NC(=O)c2ccccc2)cc1C	-181*
CCc1ccc(NC(=O)Nc2ccon2)cc1	-136*
SMILES	aSyn UTR act
CCC(=O)Nc1cccc(-n2nnnc2SCC(=O)c2ccc(C)c(C)c2)c1	-84*
O=C(Nc1ccccc1)C1COc2ccccc2O1 (centres undefined)	-82*
CC(C)(C)C(=O)Nc1ccc(N=Nc2ccccc2)cc1	79
COc1cccc(N2C(C(C)=O)=NN(c3ccccc3)C2c2ccc(N3CCOCC3)cc2)c1 (centres undefined)	-82*
COc1cccc(-n2cc3c(=O)n(C)c(=O)n(C)c3c2)c1	-86*
N#Cc1ccc(-c2cccnc2)nc1SCC(=O)c1ccccc1	-116*
Cc1ccc(C)c(N=Nc2nc3ccccc3n2C)c1	-202*
CCCOc1ccc(C(=O)Nc2ccc(C)cc2[N+](=O)[O-])cc1	-72*
Cc1ccc(NC(=O)c2ccc(Cl)cc2Cl)cc1O	-170*
CCOC(=O)CSc1nc2cc(C)ccc2cc1C#N	-150*
COc1ccc(C(=O)Nc2cnc3ccccn3c2=O)cc1	-169*
CCC1=C/C(=C/N(C)c2ccccc2)C(=O)S1	-62*
COc1cccc(CNc2cc(C)ccn2)c1O	-94*
CN(C)/C=N/c1ncc(C(=O)c2ccccc2)s1	-160*
CCCCNC(=O)C1CC(c2cccc([N+](=O)[O-])c2)=NO1 (centres undefined)	-171*
Cc1ccc(CC2CC(=O)N(Cc3ccco3)C2=O)cc1 (centres undefined)	-129*
Cc1ccc(NC(=O)/C(C#N)=C/c2cccs2)c(C)c1	-169*
Cc1ccccc1NC1=C(Cl)C(=O)N(C2CCCCC2)C1=O	-133*
Cc1ccc(O)c(CNc2ccccn2)c1	-67*
Cc1nc2ccc(N=NC3=C(O)CC(C)(C)CC3=O)cc2s1	-77*
CCC(=O)Nc1ccc2nc(C3CC3)n(Cc3ccc(C(C)(C)C)cc3)c(=O)c2c1	-150*
COc1ccc(NC(=O)COc2ccc(/C=N/O)cc2OC)cc1	-67*
NNc1nc(-c2ccccc2)cs1	-92*
N#CC1=C2SC=C(c3ccc(Br)cc3)N2CCCC1=O	-257*
O=C(COc1ccccc1Cl)N1CCc2ccccc2C1	-91*
SMILES	aSyn UTR act
COc1ccc(C(=O)/C=C2/C(=O)Nc3ccccc32)cc1	-99*
S=C(NCCC1=CCCCC1)Nc1ccc(Cl)cc1	-110*
COc1ccc2c(C(=O)CN3CCC(C)CC3)c[nH]c2c1	-76*
COc1cc(NC(=O)c2ccccc2)cc(OC)c1	-131*
Cc1cc(C)c(C(=O)/C=C/c2ccc(C(C)C)cc2)c(=O)[nH]1	-91*
O=C(/C=C\c1ccco1)c1ccc(NC(=O)c2ccco2)cc1	-143*
COc1ccccc1C1CC(=O)Nc2cc(C)c(C)cc21 (centres undefined)	63
CCOc1cccc2sc(N(CCCN(C)C)C(=O)c3ccc(S(=O)(=O)N4CCc5ccccc5C4)cc3)nc12	58
Cc1cccc(-n2ncc3c(NCCCO)ncnc32)c1	-101*
O=C(CSc1ccc(Cl)cc1)Nc1cc(-c2nc3ncccc3o2)ccc1Cl	-74*
C=C(CC)C(=O)c1ccc(OCC(=O)O)c(Cl)c1Cl	-67*
O=C(NCCc1ccccc1)c1ccccc1NC(=O)C1CC=CCC1C(=O)O (centres undefined)	-133*
O=[N+]([O-])c1ccccc1OCCCn1cnc2ccccc21	-100*
COc1ccccc1C(=O)N(C)c1nnc(-c2ccccc2)s1	-117*
O=C(c1ccccc1)c1nnc(-c2ccccc2F)o1	-104*
CCN(CCn1cccn1)C(=O)CCc1nnc(CCCc2ccccc2)o1	-122*
COc1ccc(C)cc1NC(=O)c1cc2ccccc2o1	-147*
CNc1ccc(/C=C(\C#N)c2ccccn2)cc1[N+](=O)[O-]	-157*
c1csc(-c2ccc3ccccc3n2)c1	-140*
N=c1oc2ccccc2cc1C(=O)Nc1ccc(F)cc1	-154*
O=C(N=C1SCC(=O)N1c1ccccc1Cl)c1ccccc1	-210*
CCC(=O)Nc1nnc(-c2cccs2)s1	-68*
CCOC(=O)C1=C(C)C/C(=N\NC(=O)c2ccccc2O)CC1	-79*
CC(=O)Nc1cnc(NC(=O)c2cccc(F)c2)cc1C	-148*
CCN(CC)CCCNC(=S)N1CCN(c2nc(-c3ccc(F)cc3)cs2)CC1	133
SMILES	aSyn UTR act
COc1cnn(-c2ccc(C)cc2)c(=O)c1SCc1ccccc1	-77*
CCC1CCCCN1C(=O)CCCc1ccccc1 (centres undefined)	-105*
COc1ccc(-c2nc(CCl)cs2)cc1	-142*
CCCN1C(=O)/C(=C2\SC(N3CCCCC3)=NC2=O)c2ccccc21	-159*
CC1CN(S(=O)(=O)c2ccc(C(=O)Nc3nnc(-c4ccc5c(c4)CCCC5)o3)cc2)CC(C)O1 (centres undefined)	76
Cc1nn(-c2nc3ccccc3s2)c(N)c1-c1ccccc1	-224*
O=[N+]([O-])c1cccc2ccc(/C=C/c3cccc(Br)c3)nc12	-107*
CCN(CC)C(=O)c1cc2sc3ccccc3c2s1	-134*
O=C(Nc1ccccc1F)Nc1ccccc1F	-239*
CN(C)c1ccc(/C=C(\C#N)C(=O)NCc2ccco2)cc1	-102*
O=C(Nc1ccc2c(c1)OCO2)c1cccc(Cl)c1	-148*
CC1CC(C)CN(Cc2nc(N)nc(Nc3ccc4ccccc4c3)n2)C1 (centres undefined)	-115*
Cc1cc(/C=C2\NC(=S)N(C)C2=O)ccc1N1CCCC1	-206*
CN(/N=C/c1cc(Br)cc(Br)c1O)c1cccc(C(F)(F)F)n1	70
Nc1ccccc1SCC(=O)Nc1ccc2c(c1)OCCO2	-89*
c1ccc(-c2nccc(-c3ccc4c(c3)OCO4)n2)cc1	-105*
O=C(Nc1ccc2c(c1)oc1ccccc12)c1cccnc1	-190*
Cc1ccc2c(c1)C(=O)C(=O)N2CCCOc1ccccc1	-68*
CCOc1ccc(/C=C(/NC(=O)c2ccc(Cl)cc2)C(=O)O)cc1OCC	-86*
